In all, about 68,000 sequences were measured (“fluorescence intensity (a.u.)”: median about 9,100, highest 2% from about 16,000 on). Only a selection was taken, and the highest values are over-represented in it overall.
The sequences below were run against OsWRKY34 (Oryza sativa, UniProt Q0JBA9 1-250) (assay: protein-binding microarray (RPBM); PBS, 2% BSA, 51.3 ng/ul salmon testes DNA, 50 uM zinc acetate, 200 nM TF, 25 C, 1 h; high values mean tight binding). Conditions: protein: recombinant; tags: N-terminal polyhistidine and DsRed monomer fusion (pET32a); label: CyDye5-dUTP incorporated in the synthesized complementary strand; 3' TTTTT single-stranded linker to array surface; dsDNA, one strand shown.
OsWRKY34, sequence (Q0JBA9 entry or part of it): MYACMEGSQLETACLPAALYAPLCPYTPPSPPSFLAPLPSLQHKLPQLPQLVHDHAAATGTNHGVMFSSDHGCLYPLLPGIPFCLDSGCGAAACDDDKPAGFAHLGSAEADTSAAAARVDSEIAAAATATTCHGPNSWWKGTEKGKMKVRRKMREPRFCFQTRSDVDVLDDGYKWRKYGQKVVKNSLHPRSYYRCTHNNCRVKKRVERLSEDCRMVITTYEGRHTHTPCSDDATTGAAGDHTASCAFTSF
Summary of the method: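 Transcription factors were made in E. coli BL21-CodonPlus as N-terminal fusions to a polyhistidine tag and DsRed, then purified on Ni–NTA. After primer extension with Cy5-dUTP and blocking with 2% BSA, a custom Agilent array was exposed for 1 h at 25 °C to 200 nM protein in PBS, 2% BSA, salmon testes DNA and 50 µM zinc acetate. Washed arrays were scanned on an Axon 4000B, and the binding signal is per-feature fluorescence intensity in arbitrary units.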
In the case of “GTTGACTTTTTTTTAAACATGTTTGACCATTCATCTTATTCGGAGTCACCTAGTGCAG”, the binding signal is reported as 11100 fluorescence intensity (a.u.). “CCCTCTATAAATGGTTCCTATCACAACCACAAACACCACACGGAGTCACCTAGTGCAG” was tested, and the binding signal was 8240 fluorescence intensity (a.u.). In the case of “AACGGCAGCAGATCCACCAAACCCCACACCCTCTCCAAATCGGAGTCACCTAGTGCAG”, the binding signal is reported as 8600 fluorescence intensity (a.u.). “CTCTCCCGGTCGCGCCGCCATCTCCTCTCCCAATCGCGCGCGGAGTCACCTAGTGCAG” was tested, and the binding signal was 8860 fluorescence intensity (a.u.). For “GGTTATGGTTCAATTCTAATGTTCCTTTGGTGTCACATTTCGGAGTCACCTAGTGCAG”, the binding signal was 8200 fluorescence intensity (a.u.). With “GCAGACAACTCCGTCGCTGTTACTTCCTCTATGCCAAAACCGGAGTCACCTAGTGCAG” the binding signal was 9350 fluorescence intensity (a.u.). In the case of “AGTGGTGCATTCTGTTTTTTTATATATTATTATTTGTTTACGGAGTCACCTAGTGCAG”, the binding signal is reported as 9050 fluorescence intensity (a.u.). With “ACCGAAAGTTCAATTTGGTCCTTTACATTTTATTTTGTCCCGGAGTCACCTAGTGCAG” the binding signal was 8240 fluorescence intensity (a.u.). “AGTTGATCGCGGTCAAATCGTCACGTTAGTTGAACCCGGTCGGAGTCACCTAGTGCAG” was tested, and the binding signal was 8260 fluorescence intensity (a.u.). For “ACCTTTTTAAATATTTGACACTGTCGACTTTTTAGCACATCGGAGTCACCTAGTGCAG”, the binding signal was 9730 fluorescence intensity (a.u.). “ATTTTGATTTTTGCAATCACCACCCCGCGCGGCGCAAACACGGAGTCACCTAGTGCAG” was tested, and the binding signal was 8880 fluorescence intensity (a.u.). With “TTGCCGTACAATCTTGATTTGGAGATCTTCCTGGCCAACACGGAGTCACCTAGTGCAG” the binding signal was 9120 fluorescence intensity (a.u.). In the case of “GAAAATCTGTGGGAGGGGAGGGGAGGGGACGAGGGGACAGCGGAGTCACCTAGTGCAG”, the binding signal is reported as 19000 fluorescence intensity (a.u.). In the case of “AGTCTGGATTCTTGGAGGTCAACTTTGGTCAACGGTGGGGCGGAGTCACCTAGTGCAG”, the binding signal is reported as 14200 fluorescence intensity (a.u.). For “CATTGTTTTCTAATATTCGGCCATGGCTTTTGACATTTTACGGAGTCACCTAGTGCAG”, the binding signal was 8430 fluorescence intensity (a.u.). “ATCTTTTCTCTTCTCGACTTCTCGTATGCCGCGTCCCGTCCGGAGTCACCTAGTGCAG” was tested, and the binding signal was 11100 fluorescence intensity (a.u.). With “CTGAGTGGCTGGGTGGGGTAGTGAAAAAAATCATCGCGCGCGGAGTCACCTAGTGCAG” the binding signal was 18200 fluorescence intensity (a.u.). With “GAGACGTTGTATATCTGGTTTTGTGGTTTGGGGATGTTTTCGGAGTCACCTAGTGCAG” the binding signal was 20100 fluorescence intensity (a.u.). With “GAGCGGGGCGGGGCTGCATTTGGCGTCGCGATGGACCTCACGGAGTCACCTAGTGCAG” the binding signal was 12600 fluorescence intensity (a.u.). With “GGTGACTGATAATTATTATTTTCTTTGTTTCACATTATACCGGAGTCACCTAGTGCAG” the binding signal was 14200 fluorescence intensity (a.u.). For “TGCTGACTTGGCGTTGACCTGTGAAATTCTCTCGCTTCACCGGAGTCACCTAGTGCAG”, the binding signal was 11500 fluorescence intensity (a.u.). In the case of “GTTTATCTCTATCTTTTTTTCATCTTCTCTCTATATATATCGGAGTCACCTAGTGCAG”, the binding signal is reported as 11000 fluorescence intensity (a.u.). For “ACTCTCTTCCTCACGACGCACCACGGGCTAGCCACTCCTACGGAGTCACCTAGTGCAG”, the binding signal was 8340 fluorescence intensity (a.u.). In the case of “GAAGCCATATCATCTTAATTGTTTTTAGCTCTTCTCTCATCGGAGTCACCTAGTGCAG”, the binding signal is reported as 10300 fluorescence intensity (a.u.). “TCATCGCGGGGCGGGGTGTAGCGGGTGCGAAAAGGAGGCGCGGAGTCACCTAGTGCAG” was tested, and the binding signal was 9910 fluorescence intensity (a.u.). With “TGATTTGCGCGAGGGTTTGGTTTGGTTTGGTTTGAGTCGACGGAGTCACCTAGTGCAG” the binding signal was 19200 fluorescence intensity (a.u.). In the case of “GCACCCCTGTTTTCTCAGCGATCATGGCTGTAATACTGAACGGAGTCACCTAGTGCAG”, the binding signal is reported as 8070 fluorescence intensity (a.u.). For “AGATGGTGTTTGGATGGGAGGGATTTATTTTAGTCCCTCTCGGAGTCACCTAGTGCAG”, the binding signal was 10200 fluorescence intensity (a.u.). For “CGCTCCACATAGGCTAGGCCCATGTCCCTTAGAGGATCCTCGGAGTCACCTAGTGCAG”, the binding signal was 8380 fluorescence intensity (a.u.). With “CTCTCTCCGTATTATAATGTATGATGCCGTTGACTTTTTGCGGAGTCACCTAGTGCAG” the binding signal was 35200 fluorescence intensity (a.u.). With “TCATCTCATCTCTCTCGTTTTTATATGCACGTTTTTCAAACGGAGTCACCTAGTGCAG” the binding signal was 9530 fluorescence intensity (a.u.). For “TTATAACATCTCTAGCTTCCTTTTCTAACCGTTTAACTTTCGGAGTCACCTAGTGCAG”, the binding signal was 8410 fluorescence intensity (a.u.). With “ACCTGTTTCGTTCGTCCACGCCAGCGCCAACCGGACATGACGGAGTCACCTAGTGCAG” the binding signal was 9460 fluorescence intensity (a.u.). “CGCAGAATCACAGTTTTTCTTCATCTCCGGCAAGGGTAATCGGAGTCACCTAGTGCAG” was tested, and the binding signal was 8960 fluorescence intensity (a.u.). For “CTTTTCCTGCTTGGTTCGTTACTCCTGTTTAATTATTATTCGGAGTCACCTAGTGCAG”, the binding signal was 14600 fluorescence intensity (a.u.). “AAGAAGGGGAAGGGAGTTTCTATGGTTCTTGCTGGTGCCGCGGAGTCACCTAGTGCAG” was tested, and the binding signal was 8750 fluorescence intensity (a.u.). For “GTCTCAAAAACTCATTCTCCACACGTAATGGATACTTTTGCGGAGTCACCTAGTGCAG”, the binding signal was 8800 fluorescence intensity (a.u.). In the case of “CAATGTTGTCTTGACTTTTTTTTAACGTTTAACCATTTGTCGGAGTCACCTAGTGCAG”, the binding signal is reported as 8940 fluorescence intensity (a.u.). “GGTTGTAGGTGGAGGAGGAGGAGGGGCGGTTCCGGAGTTTCGGAGTCACCTAGTGCAG” was tested, and the binding signal was 22600 fluorescence intensity (a.u.). For “CGACTACTCGGCCGGCCACCTGCGCCGTCTCTACCCCGAGCGGAGTCACCTAGTGCAG”, the binding signal was 9320 fluorescence intensity (a.u.). “CTCCGTCCCTCCGTACCAGTTTAAATGCAGCCGTGGATTCCGGAGTCACCTAGTGCAG” was tested, and the binding signal was 8360 fluorescence intensity (a.u.). With “AATGATGTTGTTGACTTTTAAAATAACGTATGGCCGTTCACGGAGTCACCTAGTGCAG” the binding signal was 8770 fluorescence intensity (a.u.). With “GGATTTCCTGGGCGGGCGGGGCGCGGATAAGGGGTGTGTGCGGAGTCACCTAGTGCAG” the binding signal was 17000 fluorescence intensity (a.u.).

Source: PMC7819943, “Rice protein-binding microarrays: a tool to detect cis-acting elements near promoter regions in rice”
